# Only some compounds are listed: those with a hit (about 21% of all), similar ones and a draw of the others.
# Pf growth 96h – Primary qHTS for delayed death inhibitors of the malarial parasite plastid, 96 hour incubation | P. falciparum luciferase reporter growth, 96 h | Potency, µM (top dose mostly 28.7 µM), for the others: top-dose activity change, negative = inhibition, usual class: inhibitors | actives 6.9% (n = 320,000); active means well fitted inhibition curve with a large enough effect; inconclusive means small, poorly fitted or top-dose-only effect, or another doubt; inactive means no such curve, though single readings can be large or run the other way; further: potency means the concentration at half of the fitted maximal effect; on the % scale 0 is the no-effect control and ±100 the full control effect
#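 P. falciparum expressing integrated firefly luciferase, in erythrocytes at 2% hematocrit, 0.05% parasitemia, incubated with compounds 96 h at 37 C, 5% CO2. Growth inhibition read as loss of luminescence; two-generation exposure targets delayed-death apicoplast inhibitors.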
# Shiga toxin inh – A qHTS for Small Molecule Inhibitors of Shiga Toxin; Vero cells, Shiga toxin protein synthesis inhibition reporter; inhibition, % at 38.7 µM; actives 9.2% (n = 290,000); AID 2315, 2010; in the data active means inhibition mostly above about 28%, no sharp cut-off; inactive means mostly below about 43%; further: 0% is about no effect
# SARS PLpro yeast – qHTS of Yeast-based Assay for SARS-CoV PLP; S. cerevisiae expressing SARS-CoV PLpro, growth rescue; Potency, µM (series often up to 32.9 µM), without a hit: at the highest dose activity, positive = growth rescue, hits mostly activators; actives 0.19% (n = 330,000); further: potency means the concentration at half of the fitted maximal effect; 0% is about no effect; nearly all actives have a fitted effect of over 55% in size
# CHX counter – Cycloheximide Counterscreen for Small Molecule Inhibitors of Shiga Toxin; cell reporter, cycloheximide protein synthesis inhibition counterscreen; actives 12% (n = 300,000); max response, %; in the data active means max response mostly above about 13%, no sharp cut-off; inactive means mostly below about 14%; further: read at 38.3 µM for the half of the compounds with a filed dose; 0% is about no effect
# Pf growth 48h – Primary qHTS for delayed death inhibitors of the malarial parasite plastid, 48 hour incubation; actives 5.9% (n = 310,000); AID 504832, 2011; P. falciparum luciferase growth in erythrocytes, 48 h; Potency, µM (titrated, usually from 28.7 µM), without a hit: top-dose activity change, negative = inhibition, usual class: inhibitors; active means well fitted inhibition curve with a large enough effect; inconclusive means small, poorly fitted or top-dose-only effect, or another doubt; inactive means no such curve, though single readings can be large or run the other way; further: potency means the concentration at half of the fitted maximal effect; on the % scale 0 is the no-effect control and ±100 the full control effect
#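 In quantitative HTS format, infected erythrocytes bearing luciferase-reporter parasites were treated for a single generation at 37 C. Luminescence after adding detection reagent served as the growth measure.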
# NS1 inh – qHTS Assay for Inhibitors of Influenza NS1 Protein Function. Potency, µM (highest dose often 46.1 µM), without a hit: at the highest dose activity, positive = more growth. actives 0.4% (n = 270,000); further: potency means the concentration at half of the fitted maximal effect; actives are rising curves; nearly all actives have a fitted effect of over 50% in size
#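 Read-out: OD600 growth recovery of NS1-expressing budding yeast. Cells grown overnight at 30C in -URA glucose medium, washed, resuspended and diluted 1:100 in 2% galactose assay medium, pH 6.0. Same strain lacking NS1 served as positive control.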
# Starred values were filed as active, the others as inactive; u = inconclusive; x = not tested or not shown; [ ] = another dose, or the depositor's remark. Unless noted, the call rests on the fitted dose curve.
SMILES,Pf growth 96h,Shiga toxin inh,SARS PLpro yeast,CHX counter,Pf growth 48h,NS1 inh
O=C(N/N=C/c1cccc2ccccc12)c1ccccc1Cl,29%,49,-4%,13*,-7%[0.00184 µM],-44%
CC(NC(=O)C(NC(=O)C1CCCN1C(=O)OC(C)(C)C)C(C)C)C(N)=O (stereo not drawn),25%,-1,-1%,-2,-12%,4%
COc1ccc(N2CCN(C(CNC(C)=O)c3ccc4c(c3)OCO4)CC2)cc1 (stereo not drawn),66%,-2,6%,-4,16%,6%
CC(=O)c1sc(NC(=O)c2oc3ccc(F)cc3c2C)nc1C,411%,x,5%,x,398%,x
O=C(CN1C2=NCCCN2c2ccccc21)c1ccc(Cl)cc1Cl,-9%,-10,-1%,-4,0.37µM*,-2%
CCOC(=O)Cn1nc(-c2ccccc2)c2cnc3ccc(C)cc3c21,u,-8,27%,1,25%,-2%
COc1ccc(NC(=O)Nc2ccc(F)c(F)c2)c(OC)c1,21%,-1,0%,14*,u,-3%
CCOc1ccc2nc(SCC(=O)N(C)C3CCS(=O)(=O)C3)[nH]c2c1 (stereo not drawn),32%,-24,0%,-4,0%,3%
CN(C)CCCN(C(=O)c1cc2cc([N+](=O)[O-])ccc2s1)c1nc2cc3c(cc2s1)OCCO3,u,x,-2%,x,u,x
CCOc1ccc(CC(=O)Nc2c(C(N)=O)oc3ccc(Br)cc23)cc1OCC,12µM*,-5,7%,-2,x,-39%
CC1(C)CC2(CCO1)OC(=O)CC2C(=O)Nc1ccccc1Cl (stereo not drawn),3%,-12,0%,-1,20%,-2%
COc1cc(C(=O)Nc2cccc(-c3nncn3C)c2)cc(OC)c1OC,x,-8,-3%,-1,-9%,-4%
C=CCc1c(C)nc2c(-c3ccccc3)cnn2c1N1CCOCC1,263%,84*,1%,58*,164%,-2%
O=S(=O)(c1ccc(NC(=S)N/N=C/c2ccc(N3CCOCC3)cc2)cc1)N1CCOCC1,5.9µM*,29,0%,4,-22%,u
CNC(=O)CCCCC(=O)N/N=C/c1ccc(Cl)cc1Cl,-10%,-6,1%,-5,-14%,2%
Cc1ccc(SCc2ccc(C(=O)N3CCCC3)cc2)cc1,1%,96*,-1%,39*,98%,-33%
CC1Cc2cc(S(=O)(=O)N3CCC(C(=O)N(C)Cc4ccccc4)CC3)ccc2N1C(=O)C1CC1 (stereo not drawn),10µM*,-4,-6%,15,13µM*,0%
CC(C)CCn1c(Br)nc2c1c(=O)n(CC(N)=O)c(=O)n2C,u,3,-13%,1,3%,-1%
Cn1c(=O)c2c(ncn2Cc2cccc(Cl)c2)n(C)c1=O,0.93µM*,12,7%,9,u,14%
Cc1ccc(NC(=O)Cn2nnc3ccccc3c2=O)cc1C,-1%,33,-3%,13,0%,7%
COc1ccc(CNC(=O)C2CCN(S(=O)(=O)c3cccc4nonc34)CC2)cc1,-16%,-6,-1%,-1,5%,2%
COc1ccc2nc(N3C(=O)CC(Cc4cc(C)cc(C)c4)C3=O)sc2c1 (stereo not drawn),3%,-9,-29%,-1,-11%,-62%
Cc1ccc(N=C2SC(C(=O)Nc3ccc(OC(F)(F)F)cc3)C(N)=C2C(=O)Nc2c(C)cc(C)cc2C)cc1 (stereo not drawn),12µM*,13,20%,-2,u,u
CC[C@H](C)[C@H](NC(=O)[C@H](Cc1ccc(O)cc1)NC(=O)[C@H](Cc1cnc[nH]1)NC(=O)[C@H](CCCNC(=N)N)NC(=O)[C@H](CC(C)C)NC(=O)[C@H](C)NC(=O)[C@H](CO)NC(=O)[C@H](Cc1ccc(O)cc1)NC(=O)[C@H](Cc1ccc(O)cc1)NC(=O)[C@H](CCCNC(=N)N)NC(=O)[C@H](C)NC(=O)[C@H](CC(C)C)NC(=O)[C@H](CC(=O)O)NC(=O)[C@H](CCC(=O)O)NC(=O)[C@H](C)NC(=O)[C@@H]1CCCN1C(=O)[C@H](C)NC(=O)[C@H](CC(=O)O)NC(=O)[C@H](CCC(=O)O)NC(=O)CNC(=O)[C@@H]1CCCN1C(=O)[C@H](CC(N)=O)NC(=O)[C@H](CC(=O)O)NC(=O)[C@@H]1CCCN1C(=O)[C@H](CCCCN)NC(=O)[C@H](CO)NC(=O)[C@@H]1CCCN1C(=O)[C@@H](N)Cc1ccc(O)cc1)C(=O)N[C@@H](CC(N)=O)C(=O)N[C@@H](CC(C)C)C(=O)N[C@@H](CC(C)C)C(=O)N[C@H](C(=O)N[C@@H](CCCNC(=N)N)C(=O)N1CCC[C@H]1C(=O)N[C@@H](CCCNC(=N)N)C(=O)N[C@@H](Cc1ccc(O)cc1)C(N)=O)[C@@H](C)O,x,14,x,41,x,x
Cc1cc(C(=O)COC(=O)CC2Sc3ccccc3NC2=O)c(C)n1-c1ccc(Br)cc1 (stereo not drawn),u,42,-2%,26,-27%,u
CCC(C)NC(=O)C1CN(S(=O)(=O)c2ccccc2)CCN1S(=O)(=O)c1ccccc1 (stereo not drawn),x,28,-3%,25*,-19%,-15%
